Laboratory results taken from PubChem BioAssay (Tox21).
Inconclusive results are not listed. Activity calls are given as the source filed them. Unless noted, calls come from the whole dose curve.

Assays:
[1] = Nuclear factor erythroid 2-related factor 2/antioxidant responsive element (Nrf2/ARE) small molecule agonists: qHTS cell viability counter screen in human keratinocytes (AID 1919968; active = well fitted curve in the direction sought with a large enough effect in the repeat runs; an effect the other way counts as inactive or inconclusive; note: nearly all actives have a fitted effect of over 55% in size; note: potency is the fitted concentration of half-maximal effect)
How it was run: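 In human HaCaT keratinocytes stably expressing an ARE-driven luciferase, compound exposure lasted 23 h at 37 C under 5% CO2. Viable cells are quantified with a protease-based fluorogenic reagent (CellTiter-Fluor) read 1 h after addition.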

[2] = biological target: Gonadotropin-releasing hormone receptor (Homo sapiens) (UniProt P30968); experiment: Human gonadotropin-releasing hormone receptor (GnRHR) small molecule agonists, calcium flux assay in GnRHR-HEK293 cells (AID 1920063); note: nearly all actives have a fitted effect of over 35% in size
Sequence of Gonadotropin-releasing hormone receptor (Homo sapiens) (P30968 whole entry, looked up): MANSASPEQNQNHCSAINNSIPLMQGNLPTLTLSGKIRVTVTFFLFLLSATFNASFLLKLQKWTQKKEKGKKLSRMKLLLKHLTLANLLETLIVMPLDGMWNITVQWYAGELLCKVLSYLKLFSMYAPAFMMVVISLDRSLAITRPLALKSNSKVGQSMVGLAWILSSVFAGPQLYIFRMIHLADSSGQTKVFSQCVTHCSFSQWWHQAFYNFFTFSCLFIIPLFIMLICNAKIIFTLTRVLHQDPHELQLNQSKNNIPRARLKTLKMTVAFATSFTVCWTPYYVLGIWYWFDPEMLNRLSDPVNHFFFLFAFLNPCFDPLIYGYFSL
How it was run: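 Intracellular calcium rise is the read-out: engineered human GnRHR HEK293 cells, dye-loaded, are exposed to DMSO-dissolved compounds and fluorescence at Ex/Em 480/540 is tracked for 3 min.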

[3] = biological target: KiSS-1 receptor (Homo sapiens) (UniProt Q969F8); experiment: Human kisspeptin (KISS1R) small molecule agonists, calcium flux assay in KISS1R-HEK293 cells (AID 1920064; active = well fitted curve in the direction sought with a large enough effect in the repeat runs; an effect the other way counts as inactive or inconclusive)
Sequence of KiSS-1 receptor (Homo sapiens) (Q969F8 whole entry, looked up): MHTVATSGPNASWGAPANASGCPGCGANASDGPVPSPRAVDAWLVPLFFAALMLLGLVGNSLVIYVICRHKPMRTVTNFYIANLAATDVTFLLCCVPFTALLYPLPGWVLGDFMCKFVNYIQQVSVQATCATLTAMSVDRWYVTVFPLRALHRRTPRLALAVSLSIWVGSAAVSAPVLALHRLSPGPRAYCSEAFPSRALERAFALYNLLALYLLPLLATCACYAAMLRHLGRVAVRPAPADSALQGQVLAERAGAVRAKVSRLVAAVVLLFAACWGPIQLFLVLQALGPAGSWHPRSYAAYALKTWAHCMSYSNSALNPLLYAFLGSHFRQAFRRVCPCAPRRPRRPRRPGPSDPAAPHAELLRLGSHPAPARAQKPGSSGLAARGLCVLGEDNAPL
How it was run: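 Concentration-response testing used 15 concentrations in triplicate on human KISS1R-expressing HEK293 cells. Calcium-dependent fluorescence (Ex/Em 480/540) was followed kinetically for 3 min after compound transfer.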

[4] = G protein-coupled receptor (GPCR) small molecule agonists, calcium flux assay: HEK293 wild type cell line counter screen (AID 1920065)
How it was run: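 Fluorescence intensity signals activation. After overnight (18 h) culture and a 1 h calcium dye load at 37 C, compounds are added by pin tool and the plate read at 480/540 nm for 3 min in 1 s steps.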

[5] = p53 small molecule agonists, cell-based qHTS assay with human liver microsomes: qHTS cell viability counter screen (AID 1963579); note: nearly all actives have a fitted effect of over 45% in size
How it was run: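 p53RE-bla cells (4,000/well) were pre-incubated 5 h at 37 C, then given compounds in DMSO plus human liver microsomes (0.5 mg/mL final) and NADPH (0.5 mg/mL final) for 16 h at 37 C. Viability was read by CellTiter-Glo luminescence.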

[6] = p53 small molecule agonists, cell-based qHTS assay with rat liver microsomes: qHTS cell viability counter screen (AID 1963580); note: nearly all actives have a fitted effect of over 45% in size
How it was run: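 Rat liver microsome (0.5 mg/mL final) and NADPH (0.5 mg/mL final) co-incubation with compounds for 16 h at 37 C on HCT-116 p53RE-bla cells; cytotoxicity taken from intracellular ATP luminescence.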

[7] = p53 small molecule agonists, cell-based qHTS assay: qHTS cell viability counter screen (AID 1963581); note: nearly all actives have a fitted effect of over 45% in size; note: potency is the fitted concentration of half-maximal effect
How it was run: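 Luminescence from CellTiter-Glo, reflecting ATP content, serves as the cytotoxicity measure; it is taken after the 2 h reporter substrate step in HCT-116 p53RE-bla cells dosed for 16 h at 37 C.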

[8] = biological target: 5-hydroxytryptamine receptor 2A (Homo sapiens) (UniProt P28223); experiment: 5-hydroxytryptamine receptor 2A (HTR2A) small molecule antagonists, cell-based qHTS assay (AID 1963586); note: nearly all actives have a fitted effect of over 45% in size; note: potency is the fitted concentration of half-maximal effect
Sequence of 5-hydroxytryptamine receptor 2A (Homo sapiens) (P28223 whole entry, looked up): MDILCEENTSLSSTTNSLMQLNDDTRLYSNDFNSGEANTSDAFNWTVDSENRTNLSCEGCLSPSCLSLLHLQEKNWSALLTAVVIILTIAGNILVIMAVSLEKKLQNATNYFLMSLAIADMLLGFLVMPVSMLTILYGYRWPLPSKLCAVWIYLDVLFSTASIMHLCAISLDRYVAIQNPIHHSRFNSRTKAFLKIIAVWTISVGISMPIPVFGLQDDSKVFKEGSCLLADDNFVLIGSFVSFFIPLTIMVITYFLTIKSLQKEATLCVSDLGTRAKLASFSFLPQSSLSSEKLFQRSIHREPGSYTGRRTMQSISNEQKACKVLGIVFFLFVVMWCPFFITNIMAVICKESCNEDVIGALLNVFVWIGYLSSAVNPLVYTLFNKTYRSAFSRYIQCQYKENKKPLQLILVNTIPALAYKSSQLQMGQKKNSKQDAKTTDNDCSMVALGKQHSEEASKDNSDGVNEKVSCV
How it was run: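 CHO cells stably expressing human HTR2A were plated for 18 h at 37 C, then loaded with calcium dye for 1 h. Compounds were preincubated 5 min at room temperature before DOI (4 nM solution) was added. Kinetic fluorescence was read for 3 min.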

[9] = biological target: Muscarinic acetylcholine receptor M1 (Homo sapiens) (UniProt P11229); experiment: Cholinergic receptor muscarinic 1 (CHRM1) small molecule antagonists, cell-based qHTS assay (AID 1963588); note: nearly all actives have a fitted effect of over 40% in size
Sequence of Muscarinic acetylcholine receptor M1 (Homo sapiens) (P11229 whole entry, looked up): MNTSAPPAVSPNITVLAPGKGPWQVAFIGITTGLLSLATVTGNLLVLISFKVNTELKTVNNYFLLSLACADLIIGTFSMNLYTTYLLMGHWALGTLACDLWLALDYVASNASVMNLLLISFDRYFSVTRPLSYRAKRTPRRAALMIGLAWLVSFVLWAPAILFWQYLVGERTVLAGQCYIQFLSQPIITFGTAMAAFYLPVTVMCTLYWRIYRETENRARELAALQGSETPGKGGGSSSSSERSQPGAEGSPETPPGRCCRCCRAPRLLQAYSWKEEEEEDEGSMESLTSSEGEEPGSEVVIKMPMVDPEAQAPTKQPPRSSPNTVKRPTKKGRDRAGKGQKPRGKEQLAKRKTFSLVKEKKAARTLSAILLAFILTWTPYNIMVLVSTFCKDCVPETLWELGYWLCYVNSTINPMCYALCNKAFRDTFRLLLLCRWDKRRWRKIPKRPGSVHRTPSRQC
How it was run: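 Compounds were tested at 15 concentrations in three independent runs. Dye-loaded CHRM1-CHO cells were exposed 5 min at room temperature before stimulation by acetylcholine added at 50nM. Intracellular calcium was read kinetically on FDSS for 3 min.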

[10] = biological target: Muscarinic acetylcholine receptor M1 (Homo sapiens) (UniProt P11229); experiment: Cholinergic receptor muscarinic 1 (CHRM1) small molecule agonists, cell-based qHTS assay (AID 1963589); note: nearly all actives have a fitted effect of over 35% in size
How it was run: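 Fluorescent calcium dye reports M1 activation in stably transfected CHO cells. Compounds, 15 concentrations, added after 1 h dye loading at 37 C; kinetic reading at 1 sec intervals.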

[11] = cAMP Responsive Elements (CRE) small molecule agonists, cell-based qHTS assay (AID 1963590)
How it was run: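 Compound exposure lasted 3 h at 37 C/5% CO2 in CRE-bla HEK 293T cells grown in assay medium with 10% dialyzed FBS and 25 mM HEPES. Reporter signal came from LiveBLAzer B/G FRET substrate, 2 h, room temperature.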

[12] = cAMP Responsive Elements (CRE) small molecule antagonists, cell-based qHTS assay (AID 1963591; active = well fitted inhibition curve with a large enough effect in the signal ratio in the repeat runs, not every such curve was filed as active; the % refers to the signal ratio)
How it was run: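 Stimulation used NKH477 at a final 0.25 uM for 3 h in compound-treated CRE-bla HEK293T cells, seeded 18 h beforehand. Reporter activity was measured with LiveBLAzer B/G FRET substrate after 2 h at room temperature.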

[13] = biological target: Beta-2 adrenergic receptor (Homo sapiens) (UniProt P07550); experiment: Adrenergic beta2 receptor (ADRB2) small molecule antagonists, cell-based qHTS assay (AID 1963592); note: series mostly up to about 92 µM; nearly all actives have a fitted effect of over 50% in size
Sequence of Beta-2 adrenergic receptor (Homo sapiens) (P07550 whole entry, looked up): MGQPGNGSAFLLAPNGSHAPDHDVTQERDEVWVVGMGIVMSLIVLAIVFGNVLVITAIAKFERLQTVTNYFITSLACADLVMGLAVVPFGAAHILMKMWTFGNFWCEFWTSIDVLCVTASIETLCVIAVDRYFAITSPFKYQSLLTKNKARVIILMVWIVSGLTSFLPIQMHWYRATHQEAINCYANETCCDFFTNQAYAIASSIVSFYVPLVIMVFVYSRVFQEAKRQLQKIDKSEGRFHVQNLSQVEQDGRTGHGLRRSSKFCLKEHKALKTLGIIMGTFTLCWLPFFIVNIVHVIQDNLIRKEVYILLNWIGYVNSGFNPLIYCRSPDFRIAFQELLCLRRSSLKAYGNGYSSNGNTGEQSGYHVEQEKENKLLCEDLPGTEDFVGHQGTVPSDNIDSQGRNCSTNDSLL
How it was run: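 Assay format: CHO-ADRB2 cells, 18-20hr seeding at 37C/5% CO2, then compound plus 1nM isoproterenol agonist mix for 0.5hr RT. Homogeneous time-resolved fluorescence cAMP detection after 1hr, expressed as 665/615 nm ratio.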

[14] = biological target: Beta-2 adrenergic receptor (Homo sapiens) (UniProt P07550); experiment: Adrenergic beta2 receptor (ADRB2) small molecule agonists, cell-based qHTS assay (AID 1963593);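 note: CHO cells stably overexpressing human ADRB2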
How it was run: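 CHO cells stably over-expressing ADRB2 were plated overnight at 37C, then dosed with compounds plus a stimulation mix containing 100uM IBMX and 25uM Ro-20-1724 for 0.5hr at room temperature. cAMP was measured by HTRF competition, 1hr.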

[15] = biological target: D(2) dopamine receptor (Homo sapiens) (UniProt P14416); experiment: Dopamine D2 receptor (DRD2) small molecule agonists, cell-based qHTS assay (AID 1963594); note: nearly all actives have a fitted effect of over 35% in size
Sequence of D(2) dopamine receptor (Homo sapiens) (P14416 whole entry, looked up): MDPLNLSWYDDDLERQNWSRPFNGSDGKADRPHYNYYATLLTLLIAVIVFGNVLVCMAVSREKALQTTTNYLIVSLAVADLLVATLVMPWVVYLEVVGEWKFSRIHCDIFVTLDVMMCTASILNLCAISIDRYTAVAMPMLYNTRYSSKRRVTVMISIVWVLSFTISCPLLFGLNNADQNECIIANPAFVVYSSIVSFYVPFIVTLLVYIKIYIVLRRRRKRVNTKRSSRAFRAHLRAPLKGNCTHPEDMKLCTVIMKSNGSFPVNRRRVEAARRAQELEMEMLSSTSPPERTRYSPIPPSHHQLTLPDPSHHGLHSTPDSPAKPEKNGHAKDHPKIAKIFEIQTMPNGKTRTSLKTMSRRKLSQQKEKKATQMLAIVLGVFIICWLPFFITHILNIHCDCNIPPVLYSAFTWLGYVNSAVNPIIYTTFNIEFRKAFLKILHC
How it was run: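 cAMP accumulation in DRD2-HEK293 cells measured by HTRF after 1 h detection; compounds added 10 min before NKH477 (200nM […]) forskolin-analogue stimulation, 30 min at room temperature, with Ro20-1724 present at 0.1 mM final.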

[16] = biological target: D(2) dopamine receptor (Homo sapiens) (UniProt P14416); experiment: Dopamine D2 receptor (DRD2) small molecule antagonists, cell-based qHTS assay (AID 1963595; active = well fitted inhibition curve with a large enough effect in the signal ratio in the repeat runs, with a control signal flat; the % refers to the signal ratio; note: potency is the fitted concentration of half-maximal effect)
How it was run: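 In this cell-based antagonist screen, compounds act for 10 min at room temperature before a 30 min challenge with 12 nM quinpirole and 200 nM NKH477. cAMP is quantified by HTRF competition in DRD2-HEK293 cells containing 0.1 mM Ro20-1724.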

[17] = biological target: 5-hydroxytryptamine receptor 2A (Homo sapiens) (UniProt P28223); experiment: 5-hydroxytryptamine receptor 2A (HTR2A) small molecule agonists, cell-based qHTS assay (AID 1963587); note: nearly all actives have a fitted effect of over 30% in size
How it was run: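 Kinetic calcium-flux fluorescence (2 min, 1 sec intervals) after compound addition in agonist mode. HTR2A-CHO cells were cultured 18 h, then dye-loaded 1 h at 37 C.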

[18] = p53 small molecule agonists, cell-based qHTS assay (AID 1963582; active = well fitted activation curve with a large enough effect in the signal ratio in the repeat runs, not every such curve was filed as active; the % refers to the signal ratio)
How it was run: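 After plating, p53RE-bla cells sat 5 h in the incubator; compounds or DMSO vehicle were pinned in; a 16 h incubation at 37 C followed; FRET substrate was added and, 2 h later at RT, fluorescence was measured.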

Measured: Potency

C=C[Si](OC)(OC)OC
not listed: [17] | [18]
inactive: all other assays above

CN1C(C(=O)Nc2ccccn2)=C(O)c2sccc2S1(=O)=O
not listed: [8] | [9] | [10] | [15] | [17] | [18]
inactive: all other assays above

CCCCCCCCCCCCCC[P+](CCCC)(CCCC)CCCC (tested in a mixture with another compound)
inactive: [2] | [3] | [4] | [5] | [17] | [13] | [14] | [15]
active: [1] 10.9 µM | [7] 16.3 µM | [16] 27.5 µM

C=C1C(C)(C)[C@@]2(Cl)C(Cl)[C@]1(Cl)C(Cl)(Cl)C2(Cl)Cl (stereo partly drawn)
active: [1] 47.7 µM | [7] 40 µM
not listed: [5] | [11] | [12] | [14] | [15] | [18]
inactive: all other assays above

CC1(C)O[C@@H]2C[C@H]3[C@@H]4C[C@H](F)C5=CC(=O)C=C[C@]5(C)[C@H]4[C@@H](O)C[C@]3(C)[C@]2(C(=O)CO)O1
not listed: [8] | [9] | [10] | [11] | [12] | [17] | [18]
inactive: all other assays above

CC(C)NC(=O)NC(C)C
not listed: [5] | [14] | [18]
inactive: all other assays above

O=Cc1ccccc1S(=O)(=O)O
not listed: [6] | [10] | [18]
inactive: all other assays above

CC(C)O
not listed: [6] | [11] | [14] | [18]
inactive: all other assays above

O=C(O)Cc1ccc(OCCNC[C@H](O)c2ccccc2)cc1
not listed: [8] | [14] | [18]
inactive: all other assays above

C=CCOC(=O)COCCC(C)C
not listed: [8] | [14] | [15] | [18]
inactive: all other assays above

C=CC(C)(CCC=C(C)C)OC(=O)CC(C)C (stereo not drawn)
not listed: [8] | [11] | [13] | [14] | [17] | [18]
inactive: all other assays above

Cc1cccc(N(C)C(=S)Oc2ccc3c(c2)C2CCC3C2)c1 (stereo not drawn)
active: [8] 1.63 µM
not listed: [4] | [11] | [14]
inactive: all other assays above

O=S(=O)(c1cccc2cnccc12)N1CCCNCC1
not listed: [5] | [6] | [7] | [12] | [15] | [17] | [18]
inactive: all other assays above
